A short description of test [1]: qHTS assay to identify small molecule antagonists of the glucocorticoid receptor (GR) signaling pathway - cell viability counter screen (AID 720693). Note: nearly all actives have a fitted effect of over 55% in size. Note: potency is the fitted concentration of half-maximal effect.
Test [2] can be described thus: qHTS assay for identifying genotoxic compounds that show differential cytotoxicity against isogenic chicken DT40 cell lines with known DNA damage response pathways - wild type cell line (AID 743012). Note: nearly all actives have a fitted effect of over 60% in size. Note: potency is the fitted concentration of half-maximal effect. Summed up: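 Wild type DT40, 300 cells/well, ~0.5 h settle at 37 C/5% CO2; compounds in DMSO added by pintool; 40 h at 37 C/5% CO2; CellTiter-Glo, 30 min RT; luminescence.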
In general terms: In qHTS, concentration-response curves come from the screen itself.

Test [3] in a line: qHTS assay for identifying genotoxic compounds that show differential cytotoxicity against isogenic chicken DT40 cell lines with known DNA damage response pathways - Rad54/Ku70 mutant cell line (AID 743015). Note: nearly all actives have a fitted effect of over 60% in size. Note: potency is the fitted concentration of half-maximal effect.
Test [4] can be described thus: qHTS assay to identify small molecule antagonists of the androgen receptor (AR) signaling pathway - cell viability counter screen (AID 743033; note: nearly all actives have a fitted effect of over 45% in size; note: potency is the fitted concentration of half-maximal effect).
In test [5] the target is Androgen receptor (Homo sapiens) (UniProt P10275). Briefly: qHTS assay to identify small molecule agonists of the androgen receptor (AR) signaling pathway (AID 743036; active = well fitted activation curve with a large enough effect in the signal ratio in the repeat runs, with a control signal flat, not every such curve was filed as active; the % refers to the signal ratio; note: % is set by controls: 0 for no effect and ±100 for the full control effect). Summed up: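 AR-bla HEK293 cells, 2,000/well; 4 h preincubation 37C/5% CO2; compound (DMSO) 16 h at 37C; LiveBLAzer B/G FRET substrate 2 h RT; fluorescence intensity read-out.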
The target is the same in test [6]. Put plainly: qHTS assay to identify small molecule agonists of the androgen receptor (AR) signaling pathway using the MDA cell line (AID 743040; note: % is set by controls: 0 for no effect and ±100 for the full control effect; nearly all actives have a fitted effect of over 20% in size). The settings on record: MDA-kb2 AR-luc cells, MMTV luciferase, 16 h, stronger effect = higher value. The method, boiled down:
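Human breast carcinoma MDA-kb2 reporter cells (MMTV-luc, AR/GR elements) were treated for 16 h at 37C in 0% CO2 following a 5 h settling period. Signal was quantified by ONE-Glo luminescence.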

Test [7] is described as follows: qHTS assay to identify small molecule antagonists of the androgen receptor (AR) signaling pathway using the MDA cell line - cell viability counter screen (AID 743041; note: nearly all actives have a fitted effect of over 45% in size; note: potency is the fitted concentration of half-maximal effect). The method, boiled down: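 Same-well cytotoxicity was assessed by CellTiter-Fluor in MDA-kb2 AR-luc cells after 16 h of compound treatment under R1881 agonism.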
The target in test [8] is Androgen receptor (Homo sapiens) (UniProt P10275). Put plainly: qHTS assay to identify small molecule antagonists of the androgen receptor (AR) signaling pathway using the MDA cell line (AID 743042; note: % is set by controls: 0 for no effect and ±100 for the full control effect; nearly all actives have a fitted effect of over 55% in size). The method, boiled down:
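MDA-kb2 breast carcinoma cells carrying MMTV-luciferase (AR/GR responsive) were co-treated with compounds and the agonist R1881 for 16 h at 37C. Inhibition read as ONE-Glo luminescence; CellTiter-Fluor fluorescence measured in parallel for cytotoxicity.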

Test [9] is described as follows: qHTS assay to identify small molecule antagonists of the thyroid receptor (TR) signaling pathway - cell viability counter screen (AID 743064). Note: nearly all actives have a fitted effect of over 50% in size. Note: potency is the fitted concentration of half-maximal effect. Summed up: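 GH3.TRE-Luc cells, 4 h pre-plating; cpd + T3 1 nM final; 37 °C 23.5 h; CellTiter-Fluor 30 min; fluorescence read.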
Test [10] can be described thus: qHTS assay to identify small molecule antagonists of the thyroid receptor (TR) signaling pathway (AID 743065). Note: nearly all actives have a fitted effect of over 55% in size. Note: potency is the fitted concentration of half-maximal effect. The method, boiled down:
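GH3.TRE-Luc rat pituitary cells (two TREs driving luciferase) were dosed with compound, then stimulated with 1 nM T3 (final) for 23.5 h at 37 C. ONE-Glo luminescence was the read-out, with CellTiter-Fluor fluorescence as the cytotoxicity counter-screen.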

Test [11] relates to thyroid hormone receptor (rat, GH3 cells). Briefly: qHTS assay to identify small molecule agonists of the thyroid receptor (TR) signaling pathway (AID 743066; calls by dose curve; note: % is set by controls: 0 for no effect and ±100 for the full control effect).
Test [12] has as its target Estrogen receptor (Homo sapiens) (UniProt P03372). Put plainly: qHTS assay to identify small molecule antagonists of the estrogen receptor alpha (ER-alpha) signaling pathway (AID 743069; active = well fitted curve in the direction sought with a large enough effect in the signal ratio in the repeat runs, not every such curve was filed as active; the % refers to the signal ratio; note: % is set by controls: 0 for no effect and ±100 for the full control effect). Summed up:
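Reporter cells (ER-alpha-bla, HEK293 background) are conditioned overnight in stripped-serum medium (2% charcoal-stripped FBS). Compound and 17beta-estradiol exposure runs 18 hr at 37C, 5% CO2.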

Test [13] in a line: qHTS assay to identify small molecule antagonists of the estrogen receptor alpha (ER-alpha) signaling pathway - cell viability counter screen (AID 743074; calls by dose curve;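 note: HEK293 cells carrying ER-alpha-UAS-bla reporter stimulated with 17beta-estradiol; nearly all actives have a fitted effect of over 45% in size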; note: potency is the fitted concentration of half-maximal effect).
Test [14] addresses Estrogen receptor (Homo sapiens) (UniProt P03372). Briefly: qHTS assay to identify small molecule agonists of the estrogen receptor alpha (ER-alpha) signaling pathway (AID 743075; calls by dose curve;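 note: HEK293 GripTite cells with ER-alpha and UAS-driven beta-lactamase reporter; % is set by controls: 0 for no effect and ±100 for the full control effect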).
For test [15] the target is unchanged. Put plainly: qHTS assay to identify small molecule agonists of the estrogen receptor alpha (ER-alpha) signaling pathway using the BG1 cell line (AID 743079). Note: nearly all actives have a fitted effect of over 20% in size. Note: potency is the fitted concentration of half-maximal effect. The settings on record: BG1Luc4E2 cells, ERE-luciferase agonist, 22 h; activation: at 70.3 µM (top of the series) unless noted.
Test [16] in a line: qHTS assay to identify small molecule antagonists of the estrogen receptor alpha (ER-alpha) signaling pathway using the BG1 cell line - cell viability counter screen (AID 743081).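 Note: compound given together with 17beta-estradiol as the ER stimulus; nearly all actives have a fitted effect of over 45% in size.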 Note: potency is the fitted concentration of half-maximal effect.
The next test concerns the target Aromatase (Homo sapiens) (UniProt P11511). Put plainly: qHTS assay to identify aromatase inhibitors (AID 743083). Note: nearly all actives have a fitted effect of over 55% in size. Note: potency is the fitted concentration of half-maximal effect.
The target of test [17] is Androgen receptor (Homo sapiens) (UniProt P10275). Put plainly: qHTS assay to identify small molecule antagonists of the androgen receptor (AR) signaling pathway (AID 743035; active = well fitted inhibition curve with a large enough effect in the signal ratio in the repeat runs, not every such curve was filed as active; the % refers to the signal ratio; note: % is set by controls: 0 for no effect and ±100 for the full control effect). The method, boiled down:
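Fluorescence from a beta-lactamase FRET substrate (LiveBLAzer B/G, 2 h, room temperature) measured inhibition of R1881-stimulated signaling in GeneBLAzer AR-UAS-bla HEK293 cells exposed to compound for 16 h at 37C.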

The nature of test [18]: qHTS assay for identifying genotoxic compounds that show differential cytotoxicity against isogenic chicken DT40 cell lines with known DNA damage response pathways - Rev3 mutant cell line (AID 743014).
Test [19] is described as follows: qHTS assay to identify small molecule antagonists of the estrogen receptor alpha (ER-alpha) signaling pathway using the BG1 cell line (AID 743080; calls by dose curve;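 note: BG1 cells stimulated with 17beta-estradiol alongside compound; nearly all actives have a fitted effect of over 25% in size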; note: potency is the fitted concentration of half-maximal effect). The method, boiled down: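 Quantitative HTS on the Tox21 10K library: BG1 cells with endogenous ER-alpha and ERE-luciferase reporter, 17beta-estradiol stimulation, 21.5 h compound exposure, luminescence endpoint with parallel fluorescence cytotoxicity counter-read.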

Where “and” joins values, the source holds several entries; their conditions need not be identical. Identical values can stand only once. A number with no mark means an inactive call. Results filed as inconclusive are left out. Calls of active or inactive are those of the source. Unless noted, calls come from the whole dose curve; as a rule, active = well fitted curve in the direction sought with a large enough effect in the repeat runs; inconclusive = weak or mixed curves; inactive = no such curve, though single readings can be large; an effect the other way counts as inactive or inconclusive.

Sequence of Aromatase (Homo sapiens) (P11511 whole entry, looked up): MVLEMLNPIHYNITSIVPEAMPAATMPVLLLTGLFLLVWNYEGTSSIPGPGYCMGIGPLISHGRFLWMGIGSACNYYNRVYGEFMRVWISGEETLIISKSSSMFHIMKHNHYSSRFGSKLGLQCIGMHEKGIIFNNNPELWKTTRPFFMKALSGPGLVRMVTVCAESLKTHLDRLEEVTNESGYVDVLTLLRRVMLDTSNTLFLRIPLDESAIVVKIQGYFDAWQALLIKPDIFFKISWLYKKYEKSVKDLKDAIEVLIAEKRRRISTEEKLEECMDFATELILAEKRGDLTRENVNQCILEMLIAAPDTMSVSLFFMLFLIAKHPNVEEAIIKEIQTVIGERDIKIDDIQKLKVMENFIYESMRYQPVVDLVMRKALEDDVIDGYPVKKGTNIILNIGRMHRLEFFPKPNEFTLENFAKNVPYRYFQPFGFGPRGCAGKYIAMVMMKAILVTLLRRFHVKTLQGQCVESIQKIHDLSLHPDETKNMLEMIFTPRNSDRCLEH
Sequence of Androgen receptor (Homo sapiens) (P10275 whole entry, looked up): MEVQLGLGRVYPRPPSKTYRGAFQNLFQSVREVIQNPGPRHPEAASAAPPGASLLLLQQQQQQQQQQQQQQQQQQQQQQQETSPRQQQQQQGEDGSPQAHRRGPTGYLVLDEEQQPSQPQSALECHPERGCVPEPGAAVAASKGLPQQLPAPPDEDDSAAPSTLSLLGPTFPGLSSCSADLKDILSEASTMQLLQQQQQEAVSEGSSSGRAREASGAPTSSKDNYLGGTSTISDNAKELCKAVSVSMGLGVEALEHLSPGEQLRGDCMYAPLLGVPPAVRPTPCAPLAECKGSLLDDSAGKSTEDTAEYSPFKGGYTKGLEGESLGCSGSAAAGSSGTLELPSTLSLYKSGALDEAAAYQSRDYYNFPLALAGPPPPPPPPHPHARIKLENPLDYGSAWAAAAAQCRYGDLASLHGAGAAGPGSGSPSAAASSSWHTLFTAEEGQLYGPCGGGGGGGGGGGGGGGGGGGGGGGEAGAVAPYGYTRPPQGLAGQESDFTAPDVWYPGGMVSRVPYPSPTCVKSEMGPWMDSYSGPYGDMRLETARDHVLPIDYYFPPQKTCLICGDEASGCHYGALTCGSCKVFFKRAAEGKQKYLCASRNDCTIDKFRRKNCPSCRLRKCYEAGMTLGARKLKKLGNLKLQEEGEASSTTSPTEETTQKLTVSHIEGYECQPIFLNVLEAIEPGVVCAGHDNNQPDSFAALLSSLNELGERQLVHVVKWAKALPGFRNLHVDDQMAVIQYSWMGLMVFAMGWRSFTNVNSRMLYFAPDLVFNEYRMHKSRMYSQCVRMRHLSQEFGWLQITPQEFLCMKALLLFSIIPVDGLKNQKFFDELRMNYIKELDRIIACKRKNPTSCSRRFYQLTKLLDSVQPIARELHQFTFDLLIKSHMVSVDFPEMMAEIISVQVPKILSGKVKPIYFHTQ
Sequence of Estrogen receptor (Homo sapiens) (P03372 whole entry, looked up): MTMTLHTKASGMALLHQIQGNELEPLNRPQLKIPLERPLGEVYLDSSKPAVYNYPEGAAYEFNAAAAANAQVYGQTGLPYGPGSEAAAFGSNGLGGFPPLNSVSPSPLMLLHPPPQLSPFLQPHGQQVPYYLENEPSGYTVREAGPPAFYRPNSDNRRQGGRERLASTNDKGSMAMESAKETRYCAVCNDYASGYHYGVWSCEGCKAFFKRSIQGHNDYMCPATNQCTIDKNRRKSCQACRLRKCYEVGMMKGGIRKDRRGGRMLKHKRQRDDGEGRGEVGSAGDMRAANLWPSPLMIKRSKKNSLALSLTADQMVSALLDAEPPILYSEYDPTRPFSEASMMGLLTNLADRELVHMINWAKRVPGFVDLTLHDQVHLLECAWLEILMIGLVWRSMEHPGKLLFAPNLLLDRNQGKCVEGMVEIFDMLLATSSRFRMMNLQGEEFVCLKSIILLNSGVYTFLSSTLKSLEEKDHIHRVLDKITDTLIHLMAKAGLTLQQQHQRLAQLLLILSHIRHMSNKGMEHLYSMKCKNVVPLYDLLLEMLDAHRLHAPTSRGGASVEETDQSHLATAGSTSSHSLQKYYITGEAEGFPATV

On to `CC1=C(C(=O)Nc2ccccc2)SCCO1`, for which the Potency entry in [1], in test [4], in [5], in [7], in test [8] and in [9] was “inactive” throughout. The Potency entry in [10], in test [11], in [12], in test [13], in test [14] and in test [16] was “inactive” in each case. The Potency entry in the test with Aromatase (Homo sapiens) is “inactive”. The Potency in test [2] was 62.1 µM (active) and 17.2 µM (active); in test [3], 62.1 µM (active) and 19.3 µM (active); in test [15], 31.1 µM (active) and 27.3 µM (active). Moreover, the activity change is 4% in [6] (at 70.3 µM (top of the series)) and 0.0315% in test [6] (at 95 µM (top of the series)).
As for `O=C1CCCO1`, the Potency entry in [1], in test [2], in test [3], in test [4], in test [17] and in test [5] was “inactive” each time. Moreover, the Potency result in [7], in test [8], in test [9], in test [10], in test [11] and in [13] was “inactive” throughout. Further, the Potency result (in [16]; with Aromatase (Homo sapiens)) was “inactive” in each case. Also, in [6] (at 70.3 µM (top of the series)), the activity change was -2.47% and -0.181%.
For the molecule `COC(=O)Nc1nc2ccccc2[nH]1`, the Potency result in test [1], in test [4], in test [7], in [8], in [11] and in [13] was “inactive” each time. In addition, the Potency result (in test [16]; with Aromatase (Homo sapiens)) was “inactive” in each case. Besides, the Potency in test [2] was 9.69 µM (active) and 8.63 µM (active); in test [3], 6.86 µM (active) and 7.7 µM (active); in test [9], 12.2 µM (active); in test [10], 5.45 µM (active) and 7.7 µM (active). For the same molecule, the activity change in test [6] (at 70.3 µM (top of the series)) is 0.968% and 4.32%.
Regarding `CCC[CH2][Sn]([Cl])([CH2]CCC)[CH2]CCC`, the Potency in test [1] is 1.1 µM (active); in test [2] it was 546 nM (active) and 486 nM (active); in test [18], 434 nM (active) and 344 nM (active); in [3], 487 nM (active) and 386 nM (active); in test [4] it was 618 nM (active) and 1.1 µM (active); in test [7], 1.22 µM (active) and 2.17 µM (active). Further, the Potency in test [9] is 307 nM (active) and 386 nM (active); in test [10], 194 nM (active) and 273 nM (active); in test [13], 693 nM (active) and 1.55 µM (active); in test [19] it was 274 nM (active) and 486 nM (active); in [16], 2.74 µM (active) and 1.72 µM (active); with Aromatase (Homo sapiens), 2.74 µM (active) and 2.17 µM (active).
In the case of `NN=C(N)N`, the Potency entry in test [1], in [2], in [3], in test [4], in [7] and in test [9] was “inactive” in each case. For the same molecule, the Potency result (in test [10]; in test [11]; in test [13]; in [16]; with Aromatase (Homo sapiens)) was “inactive” each time.
With `ClC(Cl)(Cl)c1ccccc1`, the Potency entry in test [1], in [2], in test [3], in test [4], in test [7] and in test [9] was “inactive” in each case. For the same molecule, the Potency result in test [10], in [11], in test [12], in [13], in [14] and in [15] was “inactive” in each case. Moreover, the Potency result (in [19]; in [16]; with Aromatase (Homo sapiens)) was “inactive” throughout.
Turning to `NC(=O)CN1CCCC1=O`, the Potency entry in test [1], in test [2], in test [3], in test [4], in test [7] and in test [9] was “inactive” in each case. For the same molecule, the Potency result (in test [10]; in [11]; in [13]; in test [16]; with Aromatase (Homo sapiens)) was “inactive” in each case.
Regarding `Clc1ccccc1-c1nnc(-c2ccccc2Cl)nn1`, the Potency entry in test [1], in test [2], in test [3], in [4], in test [7] and in test [9] was “inactive” throughout. Besides, the Potency entry (in [10]; in test [11]; in test [13]; in test [14]; in [16]; with Aromatase (Homo sapiens)) was “inactive” each time. Besides, the Potency in test [15] is 27.1 µM (active) and 43.1 µM (active).
As to `CNC(=O)CSP(=S)(OC)OC`, the Potency result in [1], in test [2], in test [3], in test [4], in [7] and in test [9] was “inactive” in each case. Moreover, the Potency result in [10], in test [11], in [12], in test [13], in test [14] and in [15] was “inactive” in each case. For the same molecule, the Potency entry (in test [19]; in [16]; with Aromatase (Homo sapiens)) was “inactive” throughout.
In the case of `O=[N+]([O-])c1ccc(Nc2ccccc2)cc1`, the Potency in test [1] is 43.6 µM (active); in test [2], 15.4 µM (active); in test [3], 30.9 µM (active) and 10.9 µM (active); in [4] it was 38.9 µM (active); in test [7] it was 61.6 µM (active) and 61.1 µM (active); in [9], 48.6 µM (active). Besides, the Potency in test [10] was 48.9 µM (active) and 30.6 µM (active); in [16], 48.9 µM (active) and 27.3 µM (active); with Aromatase (Homo sapiens), 30.6 µM (active). The Potency entry in test [11] and in test [14] was “inactive” throughout.

The record behind these values is PubChem BioAssay (Tox21).
